High-throughput results (PubChem BioAssay)
p53ts 32C tox: p53ts cell cytotoxicity, permissive temperature. H1299-p53A138V at 32C, ATP luminescence viability, 24 h. Potency, µM (series often up to 46.1 µM), inactives show top-dose activity change, negative = cytotoxicity, usual class: cytotoxic. 130,000 compounds, 0.93% hits. AID 924;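 also: 0% = DMSO and -100% = full killing by reference compound; nearly all actives have a fitted effect of over 55% in size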
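Viability by ATPlite luminescence after 24 h compound treatment (up to 46 uM) at the permissive 32C. Cells are H1299 carrying p53 A138V. Scale runs from DMSO basal to 100 uM tamoxifen as full kill; AC50 from Hill fits.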
Imprint erasure: induces erasure of genomic imprints in mouse ES cells; Potency, µM (doses to about 60.7 µM), for inactives: at the top dose activity change, positive = activation, usual class: activators; mouse ES Peg3-LacZ reporter, beta-gal luminescence, 40 h; 110,000 compounds, 0.02% hits
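Each well holds 300 Peg3LacZ-Neo (maternal) female ES cells incubated 40 h at 37C, 5% CO2. LacZ is measured by BetaGlo luminescence, with AC50 and maximum efficacy derived from dose-response curves.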
p53ts 39C tox: kills p53ts cells at the nonpermissive temperature; H1299-p53A138V viability at 39C, ATP luminescence, 24 h; Potency, µM (highest dose often 46.1 µM), without a hit: at the top dose activity change, negative = cell killing, hits mostly cytotoxic; 130,000 compounds, 1.5% hits; AID 902; also: % is scaled to controls: 0 for no effect and ±100 for the full control effect; nearly all actives have a fitted effect of over 55% in size
IkB sig inh: suppresses IkB signaling in ABC-DLBCL reporter cells; ABC-DLBCL IkBa-CBG/CBR dual luciferase ratio, 4 h; response scale: scaled: untreated 0%, proteasome inhibitor 100%; Potency, µM (doses to about 57.1 µM), inactives show at the top dose IkBa stabilization activation; 110,000 compounds, 0.04% hits; AID 445; active = well fitted curve in the direction sought with a large enough effect in the signal ratio, not every such curve was filed as active; inconclusive = small, poorly fitted or top-dose-only effect, or a change in a side signal; the % refers to the signal ratio;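 also: the direction sought is a rising ratio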
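In this assay, an IκBα–CBG68 fusion accumulates when IKK-driven degradation is blocked; native CBR normalizes for cell number. OCI-Ly3 cells were treated 4 h with compound and doxycycline, then green and red light read after Chroma-Glo addition.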
CRE-bla Fsk: alters forskolin-stimulated CRE reporter signaling in CHO cells; 71,000 compounds, 2.5% hits; CHO CRE-bla reporter (cAMP response element driving beta-lactamase), forskolin EC10, beta-lactamase ratio; Potency, µM (series often up to 38.2 µM), inactives show at the highest dose activity change, negative = inhibition, hits mostly activators; active = well fitted activation curve with a large enough effect in the signal ratio, with a control signal flat, not every such curve was filed as active; inconclusive = small, poorly fitted or top-dose-only effect, or effect the other way, or a change in a side signal; the % refers to the signal ratio; also: % of control where 0% means no effect
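CHO CRE-bla cells, overnight plating in Opti-MEM with 0.5% dialyzed FBS; cpd titration + EC10 NKH 477, 3 h 37 °C; CCF4 2 h RT; ex 405/em 460 vs 530 ratio → %Activity, AC50.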
* = called active by the depositor; ? = inconclusive; . = no result shown; [ ] = remark or other dose. Sampled rows, rich in hits. Any-hit rate of the full collection: about 3%. Unless noted, calls follow the shape of the dose curve; as a rule, active = well fitted curve in the direction sought with a large enough effect; inconclusive = small, poorly fitted or top-dose-only effect, or another doubt; inactive = no such curve, though single readings can be large; an effect the other way counts as inactive or inconclusive. Potency is read from the fitted curve at half-maximal effect.

SMILES | p53ts 32C tox | Imprint erasure | p53ts 39C tox | IkB sig inh | CRE-bla Fsk
COc1ccc(OC)c(Nc2ncc3c(n2)CCN(Cc2cc(OC)c(OC)c(OC)c2)C3)c1 | 8.8% | -11.3%[10.9 µM] | -21.1% | -0.7% | .
CCOCCCNC(=O)C1CCN(C(=O)c2cc3sccc3n2C)CC1 | -3.3% | -9.5%[10.9 µM] | -4.6% | 1.1% | .
CN(C(=O)c1cccc(N2C(=O)C3CC=CCC3C2=O)c1)C1CCCCC1 (centres undefined) | -8.7% | ? | 6.5% | -0.2% | 1.4%
CCOC(=O)c1c(-c2ccccc2)oc2ccc(NS(=O)(=O)c3ccccc3)cc12 | 42.7% | -26.5%[10.9 µM] | 15.8µM* | ? | .
C/C=C/CSc1nc2c(c(=O)[nH]c(=O)n2C)n1CCC | 9.3% | 5.7% | -10.7% | -1.2% | ?
CCS(=O)(=O)N1CC(=O)N(c2cccc(Cl)c2)C(C)(C(=O)NC2CCCCCC2)C1 (centres undefined) | 4.7% | -11.0%[10.9 µM] | -5.6% | 1.6% | .
O=C(Nc1ccccc1C(F)(F)F)c1ccc2oc(=O)c(S(=O)(=O)c3ccc(F)cc3)cc2c1 | 10µM* | -6.3%[10.9 µM] | 12.6µM* | ? | .
CCOC(=O)c1cc(C)n(CC2CCC(C(=O)Nc3ccc(C)cc3)CC2)c1C (centres undefined) | 11.8% | -6.4%[10.9 µM] | -4.9% | ? | .
CCc1ccc(NC(=O)c2ccc(F)c(S(=O)(=O)NC3CCCCCC3)c2)cc1 | 15.9% | -19.6%[10.9 µM] | -9.0% | ? | .
COc1cccc(-n2nnc3c(=O)n(Cc4cccc(C)c4)cnc32)c1 | 11.5% | -17.9% | 13.2% | 0.3% | 10µM*
CN(C)c1ccc(C(CNC(=O)c2ccc(C(C)(C)C)cc2)N2CCOCC2)cc1 (centres undefined) | -0.1% | 17.4%[10.9 µM] | -6.7% | 0.3% | .
Cc1c(C(=O)OCCOC(C)C)[nH]c2c1C(=O)CC(c1ccco1)C2 (centres undefined) | 7.8% | -23.1% | 4.1% | ? | 0.501µM*
O=C1C=CC2=C3c4cc(O)c(O)cc4C[C@@]3(O)COC2=C1O | . | . | . | 1.6%[11.4 µM] | ?
CCCn1c(C)nc2c(N(CCOC)CCOC)nc(C)nc21 | -5.1% | -3.6% | -7.9% | . | 12.6µM*
CCOC(=O)c1cnc2ccc(Cl)cc2c1Nc1ccc(N2CCOCC2)cc1 | -27.5% | -16.2%[10.9 µM] | -18.9% | ? | .
CCOc1ccc(C(=O)Nc2cc(C)on2)cc1OCC | 4.5% | -5.4% | -5.9% | -1.0% | 5.7%
CS(=O)(=O)N(CC(=O)O)c1ccccc1 | 3.4% | . | -1.1% | . | .
COc1cccc(NC(=O)C2CCN(c3ccc(Sc4ccc(C)cc4)nn3)CC2)c1 | 7.4% | -3.1%[10.9 µM] | -3.1% | ? | .
Cc1ccc(-n2c(=O)c(C#N)cc3c(=O)n4ccccc4nc32)cc1 | -8.6% | -3.4% | 1.7% | 0.9% | 2.51µM*
Cc1ccc(C)n1-c1c(C(=O)NCCCN2CCN(c3ccc(F)cc3)CC2)sc2ncccc12 | -12.6% | -15.8%[10.9 µM] | ? | ? | .
O=c1cc(O)cc(/C=C\c2ccc(O)c(O)c2)o1 | -9.3% | . | 3.3% | 6.5% | -5.5%
CCN1CCN(C(=O)c2cc3c(=O)oc4ccc(C)cc4c3s2)CC1 | 4.5% | -5.8% | 9.2% | 0.0% | 2.51µM*
COc1ccc(-c2noc(CCC(=O)Nc3ccc(C(F)(F)F)cc3)n2)cc1 | 1.2% | 6.5%[10.9 µM] | -12.9% | ? | .
Cc1nc2nc(C)c(CCC(=O)NCc3cccc(Cl)c3)c(C)n2n1 | -2.2% | 26.9%[10.9 µM] | -9.5% | 1.7% | .
CCS(=O)(=O)CCSc1nc(-c2ccc(Br)cc2)cc(-c2ccccc2)c1C#N | 3.4% | -21.1%[10.9 µM] | ? | 0.2% | .
SMILES | p53ts 32C tox | Imprint erasure | p53ts 39C tox | IkB sig inh | CRE-bla Fsk
Cc1nn(-c2ccccc2)c2sc(C(=O)OCN3C(=O)c4ccccc4C3=O)cc12 | -16.0% | -2.4% | 1.7% | -1.4% | 1.58µM*
COc1ccc(NC(=O)CCS(=O)(=O)c2nc(-c3ccc4c(c3)OCO4)cc(C(F)(F)F)n2)c(OC)c1 | ? | -3.9%[10.9 µM] | ? | ? | .
COc1ccccc1CNC(=O)CCCCn1c(=O)c2ccccc2n(CC(=O)Nc2cccc(Cl)c2)c1=O | 3.8% | -8.6%[10.9 µM] | 11.5% | ? | .
O=C(Nc1ccc(C(F)(F)F)cc1)c1cc(S(=O)(=O)NC2CCCCC2)ccc1F | 21.9% | -14.5%[10.9 µM] | 10µM* | ? | .
Nc1c(S(=O)(=O)c2cccs2)c2nc3ccccc3nc2n1Cc1ccc2c(c1)OCO2 | 11.6% | -20.9% | 6.7% | ? | 0.7%
CCCn1c(C)nc2c(N(CCN(CC)CC)CCN(CC)CC)nc(C)nc21 | -11.3% | 1.5% | -8.2% | . | -6.0%
CC1(C)CCCC(C)(C)N1CC(O)COCCOc1ccc(Br)cc1 (centres undefined) | ? | . | 4.47µM* | . | .
COc1ccc(-c2nnc(Nc3nc4c(OC)cccc4s3)o2)c(OC)c1 | ? | -31.1% | 10µM* | ? | 1.7%
O=C(Nc1scc(-c2ccccc2)c1C(=O)O)c1ccco1 | ? | -86.1% | ? | ? | 0.5%
COc1cc2cc(CNc3ccc(C)cc3)c(=O)n(CC(=O)Nc3ccc(F)cc3F)c2cc1OC | -6.8% | 3.4%[10.9 µM] | -13.7% | 2.9% | .
CS(=O)c1nc(-c2ccc(Br)cc2)cc(-c2ccccc2)c1C#N (centres undefined) | 20µM* | -26.0% | ? | ? | 14.8%
COc1ncc2nc(-c3ccccc3)c(=O)n(Cc3cccs3)c2n1 | -2.9% | . | 1.6% | -1.4%[11.4 µM] | 12.6µM*
CCSc1ncc(Cl)c(C(=O)Nc2c(C(=O)Nc3cccc(C)c3)oc3ccccc23)n1 | -2.1% | -4.4%[10.9 µM] | -0.9% | -0.8% | .
Nc1nc(CSc2nc3ccccc3s2)nc(N2CCCCC2)n1 | -1.9% | -14.7% | -16.5% | 3.8% | 5.01µM*
CCCC(=O)Nc1cccc(-c2nc3cc(C)c(C)cc3o2)c1 | 15.8µM* | -44.5% | ? | 1.6% | ?
COc1cccc2cc(C(=O)Nc3ccc(CC(=O)O)cc3)c(=O)oc12 | 5.01µM* | -51.6%[10.9 µM] | 7.94µM* | ? | .
CCCn1c(SCc2ccc(Cl)cc2)nc2c1c(=O)[nH]c(=O)n2C | -7.5% | -6.3% | -10.3% | ? | 12.6µM*
O=C(NCCc1ccccc1)C(=O)NCC(c1cccnc1)N1CCN(c2ccc(F)cc2)CC1 (centres undefined) | ? | -19.1%[10.9 µM] | 20µM* | -2.5% | .
Cc1cc(C(=O)Nc2sc3c(c2C#N)CCCCC3)cs1 | ? | -48.1% | -27.1% | 2.3% | 22.4%
CC(=O)NC1=C(NC2CCS(=O)(=O)C2)C(=O)c2ccccc2C1=O (centres undefined) | 15.8µM* | . | ? | . | .
